Screens from PubChem.
In the library only some 4.4% were active in any assay of this set; here they are far more common.
IL1B NFkB pot: enhancers of NFkB p65 translocation in HUVEC – imaging, IL-1B stimulus, high-content imaging, primary screen; AID 819, 2007; activation, % at 2 µM; HUVEC IL-1B NFkB p65 nuclear translocation imaging; 94,000 tested, 0.3% active;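 active = activation above 40%, about the mean plus 3 SD, also judged a hit on visual image review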;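 note: percent activation is computed from the nuclear over cytoplasmic p65 intensity ratio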
Cav3 T inh: Cav3.2 calcium influx blockers – cell-based, Fluo-4 calcium fluorescence, FDSS, MLSMR library, primary screen; B-score at 10 µM; Voltage-dependent T-type calcium channel subunit alpha-1H (Homo sapiens), O95180; Cav3.2-expressing cells; hits give low values; 100,000 tested, 4% active;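 active = single-dose well whose peak fluorescence ratio is a statistical outlier from its plate by either plate-standardised score or position-corrected B-score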
IL1B NFkB inh: inhibitors of IL-1B driven NFkB p65 nuclear import, primary screen, imaging, HUVEC, IL-1B stimulus, high-content imaging; HUVEC IL-1B NFkB p65 nuclear translocation imaging; inhibition, % at 2 µM; 94,000 tested, 0.43% active;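 active = inhibition above about 30% together with a positive call from visual inspection of the well image, limit read from the data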;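 note: nuclear over cytoplasmic p65 intensity ratio measured by imaging; 0% = IL-1B stimulated DMSO wells and 100% = unstimulated DMSO wells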
IL1B cytotox: cytotoxicity in IL-1B stimulated HUVEC, primary screen, cytotoxicity control for IL-1B NFkB translocation project, imaging, Hoechst nuclear count, IL-1B stimulus; HUVEC cell count loss; cell count reduction, % at 2 µM; 94,000 tested, 0.41% active; AID 845, 2007;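 active = cell count reduction more than 3 SD above the screen-wide mean, cut at about 70% in these data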;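 note: normalized per plate to untreated control cells as the no-loss baseline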
* hit, by the source's call; ? = inconclusive; . = not tested or not shown.

SMILES | IL1B NFkB pot | Cav3 T inh | IL1B NFkB inh | IL1B cytotox
Cc1cc(NC(=O)CCC(=O)N(Cc2ccco2)C(C(=O)NC2CCCCC2)c2ccccc2)no1 (stereo not drawn) | 16.4 | -4.4* | -16.4 | -2.6
CCS(=O)(=O)n1nc(-c2ccccc2)nc1NCc1ccco1 | 35.5 | -1.4 | -35.5 | -46.8
CC(NCc1ccccc1)C1COc2ccccc2O1 (stereo not drawn) | 49.1* | . | -49.1 | 10.5
Cc1nc(C)n(CC(O)COc2ccc3c(c2)CCC3)n1 (stereo not drawn) | -4.5 | -0.0068 | 4.5 | -7.8
CCN1CCN(c2ncc(C(=O)Nc3ccccc3C(=O)OC)c3ccccc23)CC1 | -3.9 | 0.773 | 3.9 | 32.2
COC(C/C=C\[C@H](O)[C@H](C)OCc1ccccc1)OC | . | 0.556 | . | .
CC1CN=C(N(Cc2ccccc2)C(=O)Nc2ccccc2)S1 (stereo not drawn) | 9.3 | -8.43* | -9.3 | 14.0
COc1ccc(N2CCN(C(c3ccccc3)c3nnnn3Cc3ccc(F)cc3)CC2)cc1 (stereo not drawn) | 8.2 | -4.56* | -8.2 | 4.7
CCOC(=O)c1[nH]c(C)c(C(=O)N2CCc3ccccc32)c1C | 100.0* | -1.74 | -100.0 | 15.0
Cc1ccc(S(=O)(=O)n2nc(-c3ccc(Cl)cc3)nc2NCc2ccco2)cc1 | 17.0 | -6.6* | -17.0 | -64.0
CCN(CC)c1ccc(/C=c2\sc3nnc(-c4ccccc4Cl)n3c2=O)cc1 | 3.6 | -4.73* | -3.6 | -20.8
Cc1nn(-c2cc(N3CCCCCC3)ccc2[N+](=O)[O-])c(=O)c2ccccc12 | 0.5 | 0.0084 | -0.5 | 16.8
CC(C)CO/C(=N/S(=O)(=O)c1ccccc1)c1ccccc1 | -18.9 | -4.13* | 18.9 | -112.0
CC(=O)N1c2ccccc2N(Cc2ccc(C)cc2C)C(=O)C1(C)C | -5.3 | -8.3* | 5.3 | -12.4
COc1ccc(CCNC(=O)CSc2nnc(-c3ccccc3)o2)cc1OC | . | -0.29 | . | .
Cc1ccc(S(=O)(=O)CC(=O)Nc2nc(-c3ccccc3)cs2)cc1 | -20.4 | -7.22* | 20.4 | 6.6
O=C(CSc1n[nH]c(-c2ccccc2)n1)c1ccc(O)c(O)c1 | . | 0.232 | . | .
CC(C)(C)n1nnnc1C(c1ccc(C(F)(F)F)cc1)N(Cc1ccc(F)cc1)Cc1ccco1 (stereo not drawn) | 27.4 | -4.27* | -27.4 | -4.5
O=C(NCCC1=CCCCC1)C1CCCN(c2nc3ccccc3o2)C1 (stereo not drawn) | -0.3 | -1.34 | 0.3 | 4.9
Cc1ccc(N(CC(=O)Nc2cc(Cl)ccc2Oc2ccccc2)S(C)(=O)=O)c(C)c1 | 9.8 | -3.97 | -9.8 | -3.8
Cc1ccc(C)c(-n2c(SCC(=O)Nc3nonc3C)nnc2-c2ccoc2C)c1 | -1.8 | -5.96* | 1.8 | 13.6
CC(C)C(NS(=O)(=O)c1cccs1)C(=O)NCCN1CCN(c2ccccc2)CC1 (stereo not drawn) | -33.4 | 0.475 | 33.4* | 3.5
Cn1cccc1/C=N/n1cnnc1 | . | 0.803 | . | .
N#Cc1c(NC(=O)CSc2ccccn2)oc(-c2ccccc2)c1-c1ccccc1 | 13.0 | -6.43* | -13.0 | 8.8
COC(=O)CN(c1ccc(F)cc1)S(=O)(=O)c1ccc2c(c1)OCCO2 | -2.6 | -0.0899 | 2.6 | -5.1
SMILES | IL1B NFkB pot | Cav3 T inh | IL1B NFkB inh | IL1B cytotox
O=C1C2C(C(=O)N1/N=C/c1cc(Br)cc([N+](=O)[O-])c1O)C1C=CC2C12CC2 (stereo not drawn) | 2.8 | -5.96* | -2.8 | -46.7
Cc1ccc(S(=O)(=O)N(c2nc(N(C)C)nc(N(C)C)n2)n2cnnc2)cc1 | . | -0.348 | . | .
CCC1SC2=NC(C)=C(C(=O)OCCOC)C(/C=C/c3ccccc3OC)N2C1=O (stereo not drawn) | 17.0 | -5.77* | -17.0 | 22.5
CCOC(=O)c1c(C)[nH]c(C(=O)OC)c1CCC(=O)OC | 37.5 | 1.22 | -37.5 | -38.0
CC(C)C(c1nnnn1Cc1ccccc1)N(Cc1ccco1)Cc1cccs1 (stereo not drawn) | 13.9 | -0.974 | -13.9 | 3.0
O=C(Nc1ccc2c(c1)CCC2)C1CCN(c2c3c(nc4ncnn24)CCC3)CC1 | -14.0 | 2.82* | 14.0 | -8.1
Cc1ccc(-n2nc3c(c2NC(=O)c2c(-c4ccccc4Cl)noc2C)CS(=O)(=O)C3)c(C)c1 | -14.0 | . | 14.0 | -106.4
CC(SCc1ccccc1)C(=O)N/N=C/c1ccc2c(c1)OCO2 (stereo not drawn) | 9.0 | -6.12* | -9.0 | -18.8
Cc1ccccc1N=C(NOCc1ccc(Cl)cc1Cl)c1nonc1N | . | -2.43 | . | .
COc1ccccc1C(=O)Nc1cc(-c2nn3c(C)nnc3s2)ccc1C | 3.4 | . | -3.4 | -38.1
CC1(C)Oc2nc3ccccc3n2/C1=C\C#N | -1.4 | -0.246 | 1.4 | 4.9
Cc1nc2c(-c3ccc(F)cc3)c(C)nn2c(C)c1CCC(=O)N1CCN(c2ccccc2)CC1 | 18.6 | -0.522 | -18.6 | -1.1
CCc1cc(C(=O)COc2ccccc2F)c(O)cc1O | 0.9 | -8.98* | -0.9 | -21.5
O=C(Cc1cccs1)N(Cc1cccs1)C1(C(=O)NC2CCCCC2)CCCCC1 | -0.1 | -5.52* | 0.1 | 7.5
Cc1cc(C)n(CC(O)CN2c3ccccc3Sc3ccccc32)n1 (stereo not drawn) | -8.4 | -6.33* | 8.4 | -4.3
Cc1ccc(OCc2nnc(SCC(=O)c3ccccc3)n2Cc2ccco2)cc1 | 11.0 | -4.54* | -11.0 | -30.8
Cc1cccc(Nc2nc(N)nc(CN3CCN(c4ccccc4F)CC3)n2)c1 | ? | -4.93* | -42.6 | -10.0
COc1ccc2nc(Nc3nc(CSc4nc5ccccc5s4)cc(=O)[nH]3)nc(C)c2c1 | . | -1.39 | . | .
COc1ccc(Cl)cc1C(=O)NNC(=S)NC(=O)c1cc(-c2ccc(Cl)cc2)nc2ccccc12 | . | -6.57* | . | .
Cc1cccc(NS(=O)(=O)c2cccc3nsnc23)c1 | -1.8 | -1.04 | 1.8 | -8.0
O=C(Nc1ccccc1N1CCOCC1)c1ccccc1NS(=O)(=O)c1ccc(F)c(F)c1 | 2.4 | -3.96* | -2.4 | 2.5
CCc1ccc(-c2nn(-c3cc(Cl)ccc3[N+](=O)[O-])c(=O)c3ccccc23)cc1 | -2.6 | -3.6* | 2.6 | -2.1
O=C(Nc1nnc(C2CC2)s1)c1cccc(S(=O)(=O)N2CC(c3ccccc3)CC2=O)c1 (stereo not drawn) | 2.9 | -0.699 | -2.9 | -42.6
COc1ccccc1C1=NOC(C)(c2nnc(-c3cccc(Cl)c3)o2)C1 (stereo not drawn) | . | -0.275 | . | .
Cc1csc(NC(=O)c2sc3nc(-c4cccs4)ccc3c2N)n1 | 5.8 | -5.44* | -5.8 | -21.3
FC(F)(F)c1ccccc1C1C2=C(Nc3ncnn31)c1ccccc1CCC2 (stereo not drawn) | 32.5 | -0.00796 | -32.5 | -0.6
CCCCn1nc(NC(=O)c2cccs2)c2cc3ccccc3nc21 | -1.9 | -4* | 1.9 | -8.4
O=C(N/N=C/C=C/c1ccccc1)C1CC1c1ccccc1 (stereo not drawn) | 7.9 | . | -7.9 | -52.1
